FBW7 act: human FBW7 E3 ligase activation, primary screen; Q969H0; AlphaScreen FBW7–phospho-cyclin E peptide binding, activator screen; normalized activity (activation), % at 26.1 µM; actives 0.13% (n = 650,000); AID 1259310; in the data active = normalized activity above about 1.9%;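 also: purified mutant Fbw7 with reduced substrate affinity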
Target sequence (Q969H0 whole entry, looked up): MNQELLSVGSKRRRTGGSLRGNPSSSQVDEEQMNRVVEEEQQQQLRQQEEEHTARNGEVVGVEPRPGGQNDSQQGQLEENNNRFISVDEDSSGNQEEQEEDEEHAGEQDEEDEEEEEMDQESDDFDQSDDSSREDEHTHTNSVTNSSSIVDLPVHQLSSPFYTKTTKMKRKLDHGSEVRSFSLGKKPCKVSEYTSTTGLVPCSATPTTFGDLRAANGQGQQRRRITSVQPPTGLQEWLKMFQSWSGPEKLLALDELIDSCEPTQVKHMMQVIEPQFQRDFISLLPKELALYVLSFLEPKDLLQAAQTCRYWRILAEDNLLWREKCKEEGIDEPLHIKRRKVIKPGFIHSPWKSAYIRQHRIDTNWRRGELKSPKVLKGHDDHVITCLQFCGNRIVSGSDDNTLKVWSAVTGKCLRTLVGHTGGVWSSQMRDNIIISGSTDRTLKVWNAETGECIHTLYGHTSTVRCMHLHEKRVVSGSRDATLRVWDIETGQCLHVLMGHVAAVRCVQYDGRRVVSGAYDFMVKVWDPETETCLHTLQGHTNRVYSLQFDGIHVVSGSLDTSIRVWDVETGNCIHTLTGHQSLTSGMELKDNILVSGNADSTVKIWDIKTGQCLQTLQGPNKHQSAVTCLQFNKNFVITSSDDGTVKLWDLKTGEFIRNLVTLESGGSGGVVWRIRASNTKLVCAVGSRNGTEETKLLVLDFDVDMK
MITF inh: blocks human microphthalmia-associated transcription factor; O75030; inhibition, % at 2.6 µM; AlphaScreen MITF homodimerization, bead proximity signal; actives 0.91% (n = 650,000); AID 1259374; in the data active = inhibition above about 50%
GPR151 ag: human GPR151 activation. Q8TDV0. PathHunter beta-arrestin GPR151 cells, luminescence. activation, % at 11.2 µM. actives 1% (n = 650,000). AID 1508602; in the data active = activation above about 4.9%
TEAD-YAP block: TEAD-YAP interaction inhibition. HEK-TIYL cells, TEAD-Gal4/YAP UAS-luciferase luminescence. inhibition, % at 9.12 µM. actives 1.4% (n = 640,000). AID 1259422; in the data active = inhibition above about 32%
Of the large screens only hits and unclear results are named; the others gave an inactive call. In the library only some 3.5% were active in any assay of this set; here they are far more common.

COc1ccc(NC2=C(C(C)=O)C(c3ccc(OC)cc3)C(C(C)=O)C(C)(O)C2)cc1 (stereo not given)	none
CCCc1cc(=O)oc2cc(OCc3cccc(Cl)c3)ccc12	none
CCN1CCN(CC(=O)c2cc(C)n(-c3ccc(F)cc3)c2C)CC1	MITF inh 80
Cc1ccc(-n2nc3c(c2NC(=O)c2c(F)cccc2F)CS(=O)(=O)C3)cc1	none
CCCOc1ccc(C2C(C(=O)OCCc3ccccc3)=C(C)NC3=C2C(=O)CC(c2ccccc2)C3)cc1OC (stereo not given)	none
CCc1ccc(CN2CCN(C(=O)c3ccc(F)cc3)CC2)cc1	TEAD-YAP block 36.9
CC(C)c1ccc(NC(=O)CSc2nc3[nH]ncc3c(=O)n2-c2ccc(Cl)cc2)cc1	none
O=C(/C=C/c1ccc2c(c1)OCO2)Nc1ccccc1C(=O)O	TEAD-YAP block 47
N#Cc1ccc(-c2cnc3ccc(NCCCO)nn23)cc1	TEAD-YAP block 49.5
COc1ccc(-c2nc3ncnc(NCCc4ccc(O)cc4)c3[nH]2)cc1	TEAD-YAP block 59
O=C(CNc1cccc2ccccc12)N/N=C/c1ccccc1O	none
O=C(c1ccc2c(c1)C(=O)N(c1ccccn1)C2=O)N1CCN(c2ccccc2)CC1	none
COc1cc2c(c(OC)c1OC)C(c1ccc(F)c(Br)c1)CC(=O)N2 (stereo not given)	none
COc1ccc(C(=O)OC2CCN(C)CC2)cc1OC	none
CCn1c2ccccc2c2cc(NC(=O)c3cc(OC)cc(OC)c3)ccc21	TEAD-YAP block 52
COc1ccc(-c2nnc(SCC(=O)Nc3ccc(C)c(C)c3)nc2-c2ccc(OC)cc2)cc1	none
Cc1ccc(-n2cc(/C=C3/C(=O)NC(=O)N(Cc4ccco4)C3=O)cn2)cc1	MITF inh 73
CCC(=O)NC(c1cccs1)c1ccc2cccnc2c1O (stereo not given)	TEAD-YAP block 76.6
CCOc1ccc(CCNC(=O)C2CC(=O)N(CC)C(=Nc3ccc(C(=O)OC)cc3)S2)cc1OCC (stereo not given)	none
CC(C)(C)C1=N/C(=C\c2cccnc2)C(=O)O1	none
c1cnc2c(CN3CCCCC3)cccc2c1	none
CCCOc1ccc(C2NC(=O)NC(C)=C2C(=O)OCc2ccc(OC)cc2)cc1 (stereo not given)	TEAD-YAP block 57.8
COc1cc(OC)cc(C(=O)Nc2ccc(NC(=O)c3cc(OC)cc(OC)c3)cc2)c1	TEAD-YAP block 43
Cc1ccc(C)c(-n2c(C)cc(/C=C3/C(=N)N4C=CSC4=NC3=O)c2C)c1	none
CN=c1scc(-c2ccccc2)n1/N=C/c1ccsc1	TEAD-YAP block 99.0
O=C1NC2(CCN(S(=O)(=O)c3cccs3)CC2)Oc2ccccc21	FBW7 act 2.0
CCC(=O)N1CCc2ccc(NC(=O)COc3ccccc3)cc2C1	none
O=C1C(=O)N(CCCO)C(c2ccc([N+](=O)[O-])cc2)/C1=C(/O)c1ccc(Cl)cc1 (stereo not given)	none
CC(=O)Nc1ccc(NC(=O)c2cnc(N3CCN(Cc4ccc5c(c4)OCO5)CC3)s2)cc1	TEAD-YAP block 42
CC(=O)c1ccccc1OCC(=O)c1ccc(Br)cc1	none
Cc1cc(/C=N/Nc2nc3ccccc3s2)c(C)n1C1CC1	TEAD-YAP block 57
Cc1cc(/C=C2/C(=N)N3C=CSC3=NC2=O)c(C)n1-c1ccccc1Cl	TEAD-YAP block 92
CC(=O)c1c(C)[nH]c(C(=O)CN2C(=O)c3ccccc3S2(=O)=O)c1C	TEAD-YAP block 41
Cc1ccc(N2CC(C(=O)Nc3ccccc3C(N)=O)CC2=O)cc1 (stereo not given)	none
O=C(COc1ccccc1[N+](=O)[O-])N/N=C/c1cc2c(cc1[N+](=O)[O-])OCO2	none
c1cn2c(-c3ccsc3)cnc2c(Nc2ccc3[nH]ccc3c2)n1	TEAD-YAP block 56
Cc1cc2nc(-c3ccc[nH]c3=O)[nH]c2cc1C	TEAD-YAP block 86
c1ccc(-c2cnn3c(NCCc4ccccn4)ccnc23)cc1	TEAD-YAP block 57
COc1cccn2c(C(=O)N3CCCC3)c(C(F)(F)F)nc12	none
COc1ccc(CCNc2cc(-c3csc4ccccc34)nc(N)n2)cc1	TEAD-YAP block 57
CCOc1ccc(NC(=O)C2C3C=CC4(O3)C2C(=O)N(Cc2ccc3c(c2)OCO3)C4C(=O)NC2CCCCC2C)cc1 (stereo not given)	none
O=C(CCN1C(=O)c2ccccc2C1=O)Oc1ccccc1-c1ccccc1	none
CC(=O)Nc1ccc(Nc2ncnc3c2c(-c2ccccc2)cn3-c2cccc(Cl)c2)cc1	none
Cn1c(=O)c2c(ncn2Cc2ccc(C(C)(C)C)cc2)n(C)c1=O	TEAD-YAP block 57
CS(=O)(=O)N1CCN(C(=O)c2cccnc2)CC1	none
Cc1ccc(N2CC(NC(=O)Nc3nccs3)CC2=O)cc1 (stereo not given)	none
Cc1ccc(OCC(=O)Nc2c[nH]c(=O)[nH]c2=O)c(C)c1	none
CC1CCCCC1NC(=O)COC(=O)[C@H](C)Nc1ccc(C(F)(F)F)cc1[N+](=O)[O-] (stereo not given in full)	none
CNS(=O)(=O)c1cccc(C(=O)OCC(=O)c2cc(C)n(Cc3ccco3)c2C)c1	none
CSc1ccc(/C=N\NC(=O)c2ccccn2)cc1	TEAD-YAP block 49
CC1=C(C(=O)OC(C)C)C(c2ccc(F)cc2)NC(=S)N1 (stereo not given)	none
Cc1n[nH]c(=O)nc1N/N=C/c1ccc(O)cc1O	MITF inh 96.8, TEAD-YAP block 42.3
Cc1cc(OC(=O)C(C)C)cc2c1C(=O)/C(=C/c1cccnc1)O2	TEAD-YAP block 62.8
CC(C)c1ccc(C(=O)CSc2ncn[nH]2)cc1	TEAD-YAP block 37
Cc1cccc(N(CC(=O)NCc2ccccc2)C(=O)CCC(=O)Nc2ccccn2)c1	FBW7 act 1.9
CC(C)C[C@H]1NC(=O)[C@@H]2C[C@H](NC(=O)c3cccc(F)c3F)CN2C1=O	none
CCOC(=O)C1=C(NC(=O)Cc2ccccc2)c2ccccc2CC1(CC)CC	none
Cc1sc2nc(C)n(C3CCN(C(=O)c4ccncc4)CC3)c(=O)c2c1C	TEAD-YAP block 40
COc1ccc(-c2csc(N3N=C(C)C(N=Nc4ccc(C(N)=O)cc4)C3=O)n2)cc1 (stereo not given)	none
Oc1cccc(-c2cnc3c(Nc4ccc5[nH]ccc5c4)nccn23)c1	TEAD-YAP block 97
COc1cc(-c2nc(Nc3ccccc3F)c3ccccc3n2)cc(OC)c1OC	TEAD-YAP block 32
Cc1ccc(CN(CC(=O)O)Cc2cn(-c3ccccc3)nc2-c2cccs2)cc1	TEAD-YAP block 59.6
COC(=O)c1ccccc1Sc1c(-c2ccccc2)nc2ncccn12	TEAD-YAP block 45
c1ccc(-c2ncn(-c3ccc(Nc4nccc(-c5cncc(N6CCOCC6)c5)n4)cc3)n2)nc1	TEAD-YAP block 73
O=C(C1CC1)N1CCC(O)(c2ccccn2)CC1	none
O=C1C(c2ccnc3ccccc23)=C(O)c2ccccc21	TEAD-YAP block 53
COc1ccc(-c2noc(CNC(=O)COc3ccc(C)cc3Br)n2)cc1	none
CC(C)C(O)(C(=O)NN(C(=O)COc1ccccc1)c1ccccc1)C(C)C	none
COc1ccc(-n2nc3nc[nH]c(=O)c3n2)cc1	TEAD-YAP block 46
CCCOc1ccc(C(=O)NN)cc1OC	TEAD-YAP block 47
CCc1ccc(NC(=O)c2cnn3ccccc23)cc1	TEAD-YAP block 89
CCN(CC)S(=O)(=O)c1ccc(C(=O)Nc2c(C)n(C)n(-c3ccccc3)c2=O)cc1	none
Cc1ccc(NC(=O)CSc2nc3ccccc3c(=O)n2NC(=O)c2ccc(F)cc2)cc1	TEAD-YAP block 41
Cc1cccnc1C(c1ccc(F)cc1)N(C)C(=O)C1CCN(C(=O)NC(C)C)CC1 (stereo not given)	none
COC(=O)[C@@H]1C[C@@H](NC(=O)c2ccc3ccccc3c2O)CN1Cc1cc(F)ccc1F	TEAD-YAP block 42.0
